# Measured values taken from PubChem BioAssay (NCATS).
# Inconclusive results are not listed. The source made the active and inactive calls. Calls come from the whole dose curve; as a rule, active = well fitted inhibition curve with a large enough effect; inconclusive = small, poorly fitted or top-dose-only effect; inactive = flat fitted curve, though single readings scatter.
# Tested on: HEK293
# Assay: Cytotoxic Profiling of Annotated Libraries Using Quantitative High-Throughput Screening (AID 1296008); note: nearly all actives have a fitted effect of over 60% in size
# Conditions: Five cell lines viability, CellTiter-Glo ATP luminescence, 48-72 h; max response: active compounds read low
# Outline: (§1)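 Cells exposed to compounds for 48 or 72 hr at 37 degrees Celsius. Viability read as ATP-coupled luminescence with CellTiter-Glo after 10 min at room temperature.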
# % is set by controls: 0 for no effect and ±100 for the full control effect.
row,SMILES,max response
1,CCOC(=O)CSc1nc2c(sc3ccccc32)c(=O)n1CCCN1CCCC1,-12.6% (inactive)
2,CC(C)=CCC[C@](C)(O[C@@H]1O[C@H](CO[C@@H]2O[C@@H](CO)[C@H](O)[C@H]2O[C@@H]2OC[C@@H](O)[C@H](O)[C@H]2O)[C@@H](O)[C@H](O)[C@H]1O)[C@H]1CC[C@]2(C)[C@@H]1[C@H](O)CC1[C@@]3(C)CC[C@H](O[C@@H]4O[C@H](CO)[C@@H](O)[C@H](O)[C@H]4O[C@@H]4O[C@H](CO)[C@@H](O)[C@H](O)[C@H]4O)C(C)(C)C3CC[C@]12C (stereo partly specified),-1.64% (inactive)
3,Cc1cc(-n2c(=O)[nH]c(=O)n(C)c2=O)ccc1Oc1ccc(SC(F)(F)F)cc1,4.1% (inactive)
4,CC(C)(O)C(O)C(=O)OCc1ccc(O[C@@H]2O[C@H](CO)[C@@H](O)[C@H](O)[C@H]2O)cc1 (stereo partly specified),2.94% (inactive)
5,C[C@]12CC[C@@H]3c4ccc(O)cc4CC[C@H]3[C@@H]1C[C@@H](O[C@@H]1O[C@H](C(=O)O)[C@@H](O)[C@H](O)[C@H]1O)[C@@H]2O,-7.39% (inactive)
6,O=C(/C=C/c1ccc(O)c(O)c1)OC[C@H]1O[C@@H](OC2CCCCC2O)[C@H](O)[C@@H](O)[C@@H]1O (stereo partly specified),-0.405% (inactive)
7,Cc1ccc([C@@H]2CC=C(C(=O)O)[C@H](c3ccc(C(C)(C)C)cc3)N2S(=O)(=O)c2ccc(C)cc2)cc1,-30.1% (inactive)

# Tested on: HaCat
# Assay: as above
# Conditions: Five cell lines viability, CellTiter-Glo ATP luminescence, 48-72 h; max response: active compounds read low
# Outline: as §1
row,SMILES,outcome
1,C=C(COC(=O)CC(C)C)C1Cc2cc(C(C)=O)ccc2O1 (stereo unspecified),inactive
2,COc1cc(OC)cc(-c2ccc3c(-c4ccc(F)cc4)[nH]nc3n2)c1,inactive
3,C[C@H](O)C(O)(C(=O)OCc1ccccc1NC(=O)CCC(N)C(=O)O)[C@H](C)O (stereo partly specified),inactive
4,CC(CC12CCCN1C(=O)C1CCCN1C2=O)OC(N)=O (stereo unspecified),inactive
5,CC12CC(c3ccoc3)OC(=O)C1CCC1(C)C2CCC(O)C1(C)O (stereo unspecified),inactive
6,CC1(C)CC[C@]2(C(=O)O)CC[C@]3(C)C(=CCC4[C@@]5(C)C[C@@H](O)[C@H](O)[C@@](C)(CO)C5[C@H](O)C[C@]43C)[C@@H]2C1 (stereo partly specified),inactive
7,COc1cc(C)c(C(=O)OC2C(C)OC(OC3CCC(C)C4C3C=C(C)C3/C(C)=C\CC/C(C)=C/C5(C)C=C(C(=O)O)C(C)CC56OC(=O)/C(=C(\O)C34C)C6=O)C(O)C2O)c(OC)c1 (stereo unspecified),inactive
8,C[C@@H](c1ccccc1)N(C(N)=NC#N)c1cccc2ncccc12,inactive
9,O=C(O)c1cccc(C(=O)CCC2OC(n3cnc4c(=O)[nH]cnc43)C(O)C2O)c1 (stereo unspecified),inactive
10,Cc1cn(-c2cc(NC(=O)c3ccc(C)c(Nc4nccc(-c5cnccn5)n4)c3)cc(C(F)(F)F)c2)cn1,inactive
11,C=C(C(=O)O)C1CC(OC(=O)CC(C)CC)C2(C)CCCC(=C)C2C1 (stereo unspecified),inactive
12,O=C(O)CCc1c(C(=O)O)[nH]c2cc(Cl)cc(Cl)c12,inactive
13,CC(C)C1(O)C=C2C(=O)CC3C(C)(C(=O)O)CCCC3(C)C2CC1 (stereo unspecified),inactive
14,COc1cc2c(cc1O)CC(O)(CO)C(CO)C2c1ccc(OC2OC(CO)C(O)C(O)C2O)c(OC)c1 (stereo unspecified),inactive
15,C=C1C(OC(C)=O)[C@@]23CCC4[C@](C)(C(=O)O)CCC[C@@]4(C)[C@]2(O)CC[C@H]1C3 (stereo partly specified),inactive
16,C=C(C)C1Cc2c(ccc3c2OCC(c2ccc(O)cc2O)C3)O1 (stereo unspecified),inactive
17,COC(=O)C1=COC(OC2OC(CO)C(O)C(O)C2O)C2C(COC(=O)/C=C/c3ccc(O)cc3)C(O)C(O)C12 (stereo unspecified),inactive
18,C=C1CC/C=C(/CO)C(=O)C[C@@H]2[C@@H]1C[C@@]2(C)COC(C)=O,inactive
19,COC(O)(CC(C)C)C1Oc2cc(C)[nH]c(=O)c2O1 (stereo unspecified),inactive
20,CN1CCN(C2=Nc3ccccc3Nc3ccc(O)cc32)CC1,inactive

row,SMILES,outcome
1,O=C(O)CC/C=C\C[C@H]1CO[C@@H](c2ccccc2Cl)O[C@H]1c1ccccc1O,inactive
2,C=C1C(=O)O[C@@H]2/C=C(\C)CC/C=C(\C(=O)O[C@@H]3O[C@H](CO)[C@@H](O)[C@H](O)[C@H]3O)CC[C@@H]12,inactive
3,C/C(=C\CC[C@H](CO)[C@@H]1CC[C@]2(C)C3=C(CC[C@@]12C)[C@@]1(C)CCC(=O)C(C)(C)C1CC3)C(=O)O (stereo partly specified),inactive
4,C=C1CC[C@H]2[C@@](C)(CCC(OC3OC(CO)C(O)C(O)C3O)[C@@]2(C)CO)C1C(=O)CC1=CCOC1=O (stereo partly specified),inactive
5,Cc1cc(Cn2cnc3c2CC(C(=O)O)N(C(=O)C(c2ccccc2)c2ccccc2)C3)ccc1N(C)C (stereo unspecified),inactive
6,CC1(C)CCC2(C(=O)O)CCC3(C)C(=CCC4C5(C)CCC(O)C(C)(CO)C5C(O)CC43C)C2C1 (stereo unspecified),inactive
7,C=CC(C)(C)C12Nc3c(ccc4c3OC(C)(C)C=C4)C1(O)CC1C(=O)N3CCCC3C(=O)N12 (stereo unspecified),inactive
8,C=CC1(C)CC2CCC3C(C)(C(=O)O)CCCC3(C)C2=CC1=O (stereo unspecified),inactive
9,CC(C)c1ccc2c(c1)C(=O)CC1C(C)(C(=O)O)CCCC21C (stereo unspecified),inactive
10,NC[C@H]1CCC[C@@H](CNC(=O)[C@@H](Cc2c[nH]c3ccccc23)NC(=O)N2CCC3(C=Cc4ccccc43)CC2)C1,inactive
11,C[C@H]1CC[C@H]2[C@@H](C=C[C@@](C)(O)[C@]2(C)C(=O)CCO)C1,inactive
12,CC(=O)OC[C@]12[C@H](OC(C)=O)[C@H](OC(=O)c3ccccc3)[C@@H]3[C@@H](OC(C)=O)[C@]1(OC3(C)C)[C@H](C)C[C@H](OC(=O)c1ccccc1)[C@@H]2OC(=O)c1ccccc1,inactive
13,CCOC(=O)CSc1nc2c(sc3ccccc32)c(=O)n1CCCN1CCCC1,inactive
14,CC(C)=CCC[C@](C)(O[C@@H]1O[C@H](CO[C@@H]2O[C@@H](CO)[C@H](O)[C@H]2O[C@@H]2OC[C@@H](O)[C@H](O)[C@H]2O)[C@@H](O)[C@H](O)[C@H]1O)[C@H]1CC[C@]2(C)[C@@H]1[C@H](O)CC1[C@@]3(C)CC[C@H](O[C@@H]4O[C@H](CO)[C@@H](O)[C@H](O)[C@H]4O[C@@H]4O[C@H](CO)[C@@H](O)[C@H](O)[C@H]4O)C(C)(C)C3CC[C@]12C (stereo partly specified),inactive
15,Cc1cc(-n2c(=O)[nH]c(=O)n(C)c2=O)ccc1Oc1ccc(SC(F)(F)F)cc1,inactive
16,CC(C)(O)C(O)C(=O)OCc1ccc(O[C@@H]2O[C@H](CO)[C@@H](O)[C@H](O)[C@H]2O)cc1 (stereo partly specified),inactive
17,C[C@]12CC[C@@H]3c4ccc(O)cc4CC[C@H]3[C@@H]1C[C@@H](O[C@@H]1O[C@H](C(=O)O)[C@@H](O)[C@H](O)[C@H]1O)[C@@H]2O,inactive
18,O=C(/C=C/c1ccc(O)c(O)c1)OC[C@H]1O[C@@H](OC2CCCCC2O)[C@H](O)[C@@H](O)[C@@H]1O (stereo partly specified),inactive
19,Cc1ccc([C@@H]2CC=C(C(=O)O)[C@H](c3ccc(C(C)(C)C)cc3)N2S(=O)(=O)c2ccc(C)cc2)cc1,inactive
